From PubChem BioAssay (NCI)
Compounds without any hit were thinned out: in the full panel of roughly 79,000, 15% have a hit. Rule as the data show it: active = growth inhibition above about 70%; inactive = the rest.

Experiments:
[1] = NCI Yeast Anticancer Drug Screen. Data for the rad50 strain (AID 155);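 also: 0% = growth of vehicle-only cultures of the same strain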; settings: S. cerevisiae rad50 strain growth inhibition; at 50.0 µM; stronger effect = higher value
Summary of the method: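 A DNA repair-deficient yeast mutant serves as the test organism; compound-induced growth inhibition is calculated against vehicle-treated cells.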

[2] = NCI Yeast Anticancer Drug Screen. Data for the mec2-1 strain (AID 157); settings: S. cerevisiae mec2-1 strain, at 50.0 µM, stronger effect = higher value
Summary of the method: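 Compounds were applied to mec2-1 yeast cells. Their growth was then compared with that of vehicle-treated cultures to give growth inhibition.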

[3] = NCI Yeast Anticancer Drug Screen. Data for the sgs1 mgt1 strain (AID 161);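 also: 0% = growth of cultures given vehicle only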; settings: S. cerevisiae sgs1 mgt1 strain, at 50.0 µM, stronger effect = higher value
Summary of the method: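 Compounds are added to genetically altered yeast, and growth is compared with cultures given vehicle alone to give percent inhibition.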

[4] = NCI Yeast Anticancer Drug Screen. Data for the cln2 rad14 strain (AID 165);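 also: 0% = growth equal to vehicle treated cultures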; settings: S. cerevisiae cln2 rad14 strain, at 50.0 µM, stronger effect = higher value
Summary of the method: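 Strain: cln2 rad14 yeast, altered in cell cycle control and DNA damage repair. Read-out: growth inhibition vs vehicle.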

[5] = NCI Yeast Anticancer Drug Screen. Data for the bub3 strain (AID 167); settings: S. cerevisiae bub3 mutant strain, at 50.0 µM, stronger effect = higher value
Summary of the method: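 Inhibition values come from growth of compound-treated mutant yeast normalised to vehicle-treated controls.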

[6] = NCI Yeast Anticancer Drug Screen. Data for the mlh1 rad18 strain (AID 175); settings: S. cerevisiae mlh1 rad18 strain growth inhibition; at 50.0 µM; stronger effect = higher value
Summary of the method: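 A repair-deficient yeast strain is exposed to test compound, and growth is scored relative to vehicle-treated controls.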

Measured: growth inhibition

CSc1nc(C)cc(N(C)c2ccccc2)n1
inactive: [1] -5.9% | [2] 0.25% | [3] 8.85% | [4] -8.9% | [5] -18.2% | [6] 14.6%

CC1=NC(C(N)=O)C(=O)N1 (stereo unspecified)
inactive: [1] -35% | [2] -23.4% | [3] -15.3% | [4] -30.4% | [5] -8.8% | [6] -0.65%

CCCCCCCCCCCCCCCCC1Cc2ccccc2C1
inactive: [1] -12.6% | [2] 8% | [3] -12.8% | [4] -12.1% | [5] -4.15% | [6] -7.6%

Cc1c(Cl)ccc2c1NC(=O)C2(O)CC(=O)c1ccc(Cl)cc1Cl (stereo unspecified)
inactive: [1] 34.4% | [2] 18.7% | [3] 0.1% | [4] -13.5% | [5] 10.9% | [6] 23.4%

CC(=O)NCC(=O)c1ccccc1
inactive: [1] 12.5% | [2] -2.4% | [3] 3.75% | [4] -7.1% | [5] -6.35% | [6] 9.5%

CCOC(=O)C1OC1(C)c1ccc(Cl)cc1 (stereo unspecified)
inactive: [1] 6.1% | [2] 3.8% | [3] -0.7% | [4] 5.25% | [5] -5.8% | [6] 0.6%

CC(C)(C)C1CCC(=NO)CC1 (stereo unspecified)
inactive: [1] 23.1% | [2] 16.1% | [3] 16.5% | [4] 18.3% | [5] 14.3% | [6] 23.8%

N#CC1CCCC/C1=N/NC(N)=O (stereo unspecified)
inactive: [1] -11.9% | [2] -6.65% | [3] -13.6% | [4] -6.05% | [5] -6.65% | [6] -6%

O=C(c1ccccc1)C1(Cl)CCCCC1
inactive: [1] -9.95% | [2] -12.6% | [3] -10.8% | [4] -8.45% | [5] -5.15% | [6] 15.6%

COC(=O)c1ccc(OC(=O)Nc2ccc(Br)cc2)cc1
inactive: [1] 11.3% | [2] 26.4% | [3] 27% | [4] -4.2% | [5] 37.2% | [6] 19.9%

O=C1Nc2ccccc2/C1=N/N=P(c1ccccc1)(c1ccccc1)c1ccccc1
inactive: [1] -10.2% | [2] 0.35% | [3] 10.1% | [4] 2.4% | [5] -5.8% | [6] -5.15%

C=CCOc1c(C)cc(C)cc1C
inactive: [1] 5.3% | [2] -17.4% | [3] -5.95% | [4] -16.3% | [5] -14.8% | [6] -6.85%

COC1OC(CO)C(O)C(OC(C)=O)C1NC(=O)N(CCCl)N=O (stereo unspecified)
inactive: [1] -4.9% | [2] -13.4% | [3] -6.2% | [4] 7.4% | [5] -7.65% | [6] -8.75%

O=C(c1ccc(Cl)cc1)C(C(c1ccccc1[N+](=O)[O-])N1CCCCC1)N1CCCCC1 (stereo unspecified)
inactive: [1] -15.1% | [2] -0.3% | [3] -10.4% | [4] -30.8% | [5] -23.6% | [6] 2.15%

COc1ccc(/C(Cl)=C(\CN(C)C)c2ccc(OC)c(OC)c2)cc1OC
inactive: [1] 41.5% | [2] 18.6% | [3] 10.3% | [4] 27.9% | [5] -5.85% | [6] 24.1%

C[Si](Cn1ccc(=O)n(C[Si](C)(c2ccccc2)c2ccccc2)c1=O)(c1ccccc1)c1ccccc1
inactive: [1] -3.7% | [2] -7.65% | [3] -12.3% | [4] -13.9% | [5] -2.4% | [6] 15.2%

COc1cc(C(O)C2(c3ccc(O)c(OC)c3)NC(=O)NC2=O)ccc1O (stereo unspecified)
inactive: [1] -22.2% | [2] 16.3% | [3] -9.35% | [4] -16.9% | [5] 35.2% | [6] -14.3%

CCCOC(=O)c1cc(O)ccc1O
inactive: [1] 1.15% | [2] -0.45% | [3] 14.9% | [4] -17.6% | [5] -2.55% | [6] -1.7%

CC1(C)CC(=O)NC1=O
inactive: [1] 30.8% | [2] 2% | [3] 8.55% | [4] -0.2% | [5] -19% | [6] 9.3%

OCCSc1ccc(Cl)cc1
inactive: [1] 14.4% | [2] 25.9% | [3] 5.95% | [4] -31.5% | [5] 12.8% | [6] 27.5%

COc1ccc(C(=O)/C=C/c2c[nH]c3ccccc23)c(O)c1
inactive: [1] 15.8% | [2] 9.85% | [3] 26.3% | [4] -43.2% | [5] 9.9% | [6] 22.4%

COC(=O)NC1C(=O)CCC(=O)C1C(N)=O (stereo unspecified)
inactive: [1] -23.4% | [2] -7.65% | [3] -17.4% | [4] -17.5% | [5] -0.3% | [6] -12.4%

CCCOC(=O)c1c(Cl)c(Cl)c(Cl)c(Cl)c1C(=O)OCCC
inactive: [1] 12.8% | [2] -20.8% | [3] 4.8% | [4] -3.05% | [5] -15.2% | [6] 8.3%

O=c1[nH]c(-c2ccccc2)nc(-c2ccccc2)c1Cc1cc2c(cc1O)OCC2
inactive: [1] -0.1% | [2] -4.05% | [3] 20.7% | [4] 2.8% | [5] 0.7% | [6] -10.6%

C/C=C/C=C/CC
inactive: [1] 8.75% | [2] -12.3% | [3] -5.4% | [4] 16.2% | [5] 16.9% | [6] -22.6%

Cn1c(=O)c2[nH]c(N(CCO)CCO)nc2n(C)c1=O
inactive: [1] 7.75% | [2] 9.95% | [3] 23.9% | [4] 21.9% | [5] -2.3% | [6] 15.1%

Nc1nc(-c2ccc(F)cc2)cc(-c2cc(-c3ccc(F)cc3)nc(N)n2)n1
inactive: [1] -17.1% | [2] -2.75% | [3] -20.9% | [4] -2% | [5] -7.15% | [6] 2.15%

CC(CCc1ccccc1)N(C)C(=O)CNC(=O)CN1C(=O)c2ccccc2C1=O (stereo unspecified)
inactive: [1] -18.9% | [2] 1.35% | [3] 6.85% | [4] -1.25% | [5] -15.1% | [6] -6.9%

Cc1c2sc3ccccc3[nH]c2nc2[nH]c3ccccc3sc12
inactive: [1] -24.9% | [2] -10.7% | [3] -25.1% | [4] 2.35% | [5] 11% | [6] 0.95%

CCC(CC)(C(=O)O)C(=O)O
inactive: [1] 34.1% | [2] 9.3% | [3] -3.35% | [4] -33.2% | [5] 12.7% | [6] 5.8%

CC(=O)n1cc(CS)c(=O)[nH]c1=O
inactive: [1] -6.2% | [2] 1.2% | [3] -2.5% | [4] -15.2% | [5] -2.6% | [6] -19.4%

C1CCCC(N2N=NC3C4CC(C5N=NN(C6CCCCCC6)C45)C32)CC1 (stereo unspecified)
inactive: [1] 12.8% | [2] 17.5% | [3] 7.65% | [4] 64.8% | [5] -8.55% | [6] 11.7%

CCOCCC(O)CC (stereo unspecified)
inactive: [1] 3.3% | [2] -31.2% | [3] -4.9% | [4] 17.7% | [5] 9.8% | [6] 14%

CCOC(=O)c1ccc(N2C(=O)C(Cl)(c3ccccc3)C2c2ccco2)cc1 (stereo unspecified)
inactive: [1] 16.2% | [2] 9.85% | [3] -1.65% | [4] 9.1% | [5] 12.4% | [6] 10.5%

CCCCCCNCc1cc(CNCCCCCC)c(O)c(CNCCCCCC)c1
inactive: [1] 4.5% | [2] 15.4% | [3] 18.4% | [4] -2.4% | [5] 1.4% | [6] 29.6%

COc1ccc(/C=C2\CCC(CNc3cc(C)on3)C2=O)cc1 (stereo unspecified)
inactive: [1] 21.5% | [2] -14.6% | [3] 17.1% | [4] 37.1% | [5] 29.1% | [6] -19.4%

O=[N+]([O-])c1ccc(/C=N\NC(=S)Nc2ccc3cn[nH]c3c2)cc1
inactive: [1] 19.9% | [2] 14.6% | [3] 7.6% | [4] -1.7% | [5] 17.4% | [6] -9.65%

COC(=O)c1cccc2c1-c1ccccc1C2=O
inactive: [1] 9.25% | [2] 11.9% | [3] -18.4% | [4] 5% | [5] 14% | [6] 11.6%

COc1ccc(/C=C2\N=C(c3ccc([N+](=O)[O-])cc3)OC2=O)cc1
inactive: [1] -2.7% | [2] -6% | [3] -8.35% | [4] -9.5% | [5] 0.55% | [6] 18.4%

CCN(C)c1nc(N(C)CC)c2nc(N(C)CC)nc(N(C)CC)c2n1
inactive: [1] 1.95% | [2] -3.4% | [3] 17.8% | [4] 4.5% | [5] -14.5% | [6] -65.1%

O=C(Nc1ccccc1)N1CC2(CN1)CNN(C(=O)Nc1ccccc1)C2
inactive: [1] -3.35% | [2] -3.25% | [3] 15.7% | [4] -8% | [5] -3.35% | [6] -9.75%
